Records with an inconclusive call do not appear. Calls of active or inactive are those of the source. Calls follow the shape of the dose curve; as a rule, active = well fitted inhibition curve with a large enough effect; inconclusive = small, poorly fitted or top-dose-only effect; inactive = flat fitted curve, though single readings scatter.
Each compound was assayed against Luciferin 4-monooxygenase (Photuris pensylvanica) (UniProt Q27757) (assay: Secondary Assay for Luciferase (Kinase-Glo TM) Inhibition Counterscreen). Conditions: Kinase-Glo luciferase enzyme, luminescence; series mostly up to 58.1 µM; activity, negative = inhibition: at the top concentration.
Method in brief: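 Inhibition was fitted with the Hill equation after normalizing luminescence to DMSO (basal) and 40 uM SIB 1757 (full inhibition). Kinase-Glo luciferase ran for 8 min at room temperature in imidazole buffer pH 7.2 with KCl, MgCl2 and 10 uM ATP.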
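For activity, negative = inhibition in this document: 0% = DMSO only and -100% = 40 µM SIB 1757 full inhibition.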
Potency is read from the fitted curve at half-maximal effect.

Structure (SMILES)	activity, negative = inhibition	Potency
Cc1nc(-c2ccc(S(=O)(=O)Nc3ccc(C)c(C)c3)s2)cs1	1.99% (inactive)	
O=C1c2ccccc2C(=O)N1c1cccc(Cl)c1	-1.52% (inactive)	
Cc1ccc(NS(=O)(=O)c2cc3c(cc2Br)NC(=O)CO3)cc1C	-0.929% (inactive)	
O=C1c2ccccc2C(=O)N1c1nccs1	1.91% (inactive)	
O=C1CCc2cc(S(=O)(=O)Nc3cccc(C(F)(F)F)c3)ccc2N1	-1.7% (inactive)	
C[C@]12CC[C@@H]3c4cc(O)c(O)cc4CC[C@H]3[C@@H]1CC[C@@H]2O	-6.33% (inactive)	
O=C1c2ccccc2C(=O)N1c1cccc(=O)[nH]1	-2.84% (inactive)	
Cc1ccsc1C(=O)Nc1nc2ccccc2[nH]1		16.3 µM (active)
O=C1c2ccccc2C(=O)N1c1cccc2cccnc12	-0.904% (inactive)	
O=C1CCc2cc(S(=O)(=O)Nc3cccc4ccccc34)ccc2N1	-0.456% (inactive)	
Cc1ccc(NS(=O)(=O)c2ccc(Cl)cc2)cc1C	-0.974% (inactive)	
O=C(/C=C1\C(=O)Nc2ccccc21)/C=C1\C(=O)Nc2ccccc21	-14.8% (inactive)	
O=C1c2ccccc2C(=O)N1c1ccccn1	1.24% (inactive)	
COc1cccc(NS(=O)(=O)c2ccc3c(c2)CCC(=O)N3)c1	0.18% (inactive)	
Cc1ccc(NS(=O)(=O)c2ccc3[nH]c(=O)[nH]c3c2)cc1C	-1.28% (inactive)	
CN=c1scc(-c2ccco2)n1/N=C/c1ccc(O)c(O)c1	-14.5% (inactive)	
CN=c1nc(-c2ccccc2)n(-c2ccccc2)s1	-0.55% (inactive)	
Cc1ccc(NS(=O)(=O)c2ccc3c(c2)CCCC(=O)N3)cc1C	-3.49% (inactive)	
Cc1ccc(-c2nc3cnccn3c2Nc2ccc(C(C)C)cc2)o1	1.88% (inactive)	
Cc1ccc(NS(=O)(=O)c2cccc(C(=O)O)c2)cc1C	-3.53% (inactive)	

Source: PubChem BioAssay AID2530 (National Center for Advancing Translational Sciences (NCATS), 2010)
